The text below walks through data of ChEMBL document CHEMBL5724796, “Tm Shift (DSF) assay results for EUbOPEN Chemogenomics Library” (2024).

Holding throughout (details): Compound concentration 20.0 uM
The target of assay [1] is Tyrosine-protein kinase ABL1 (Homo sapiens) (UniProt P00519).
The target of assay [2] is Bromodomain-containing protein 4 (Homo sapiens) (UniProt O60885).
The target of assay [3] is Cyclin-dependent kinase 2 (Homo sapiens) (UniProt P24941).
Assay [4] addresses Casein kinase I isoform delta (Homo sapiens) (UniProt P48730).
Assay [5] concerns the target Glycogen synthase kinase-3 beta (Homo sapiens) (UniProt P49841).
For assay [6], the target named is Mitogen-activated protein kinase 1 (Homo sapiens) (UniProt P28482).
Assay [7] addresses T1, Aurora kinase A (Homo sapiens) (UniProt O14965).
T1 sequence (whole entry): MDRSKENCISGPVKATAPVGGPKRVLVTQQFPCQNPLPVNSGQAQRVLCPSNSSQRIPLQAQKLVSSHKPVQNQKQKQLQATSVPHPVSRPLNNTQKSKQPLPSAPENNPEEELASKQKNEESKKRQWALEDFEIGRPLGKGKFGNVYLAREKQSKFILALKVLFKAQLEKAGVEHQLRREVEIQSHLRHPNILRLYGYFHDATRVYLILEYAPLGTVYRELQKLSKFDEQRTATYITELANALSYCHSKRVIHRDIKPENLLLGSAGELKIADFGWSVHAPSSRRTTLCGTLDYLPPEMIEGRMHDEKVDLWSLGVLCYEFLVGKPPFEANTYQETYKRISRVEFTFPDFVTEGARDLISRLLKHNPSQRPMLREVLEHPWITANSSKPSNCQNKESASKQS

For assay [8], the target named is T2, Transcription intermediary factor 1-alpha (Homo sapiens) (UniProt O15164).
T2 sequence (whole entry): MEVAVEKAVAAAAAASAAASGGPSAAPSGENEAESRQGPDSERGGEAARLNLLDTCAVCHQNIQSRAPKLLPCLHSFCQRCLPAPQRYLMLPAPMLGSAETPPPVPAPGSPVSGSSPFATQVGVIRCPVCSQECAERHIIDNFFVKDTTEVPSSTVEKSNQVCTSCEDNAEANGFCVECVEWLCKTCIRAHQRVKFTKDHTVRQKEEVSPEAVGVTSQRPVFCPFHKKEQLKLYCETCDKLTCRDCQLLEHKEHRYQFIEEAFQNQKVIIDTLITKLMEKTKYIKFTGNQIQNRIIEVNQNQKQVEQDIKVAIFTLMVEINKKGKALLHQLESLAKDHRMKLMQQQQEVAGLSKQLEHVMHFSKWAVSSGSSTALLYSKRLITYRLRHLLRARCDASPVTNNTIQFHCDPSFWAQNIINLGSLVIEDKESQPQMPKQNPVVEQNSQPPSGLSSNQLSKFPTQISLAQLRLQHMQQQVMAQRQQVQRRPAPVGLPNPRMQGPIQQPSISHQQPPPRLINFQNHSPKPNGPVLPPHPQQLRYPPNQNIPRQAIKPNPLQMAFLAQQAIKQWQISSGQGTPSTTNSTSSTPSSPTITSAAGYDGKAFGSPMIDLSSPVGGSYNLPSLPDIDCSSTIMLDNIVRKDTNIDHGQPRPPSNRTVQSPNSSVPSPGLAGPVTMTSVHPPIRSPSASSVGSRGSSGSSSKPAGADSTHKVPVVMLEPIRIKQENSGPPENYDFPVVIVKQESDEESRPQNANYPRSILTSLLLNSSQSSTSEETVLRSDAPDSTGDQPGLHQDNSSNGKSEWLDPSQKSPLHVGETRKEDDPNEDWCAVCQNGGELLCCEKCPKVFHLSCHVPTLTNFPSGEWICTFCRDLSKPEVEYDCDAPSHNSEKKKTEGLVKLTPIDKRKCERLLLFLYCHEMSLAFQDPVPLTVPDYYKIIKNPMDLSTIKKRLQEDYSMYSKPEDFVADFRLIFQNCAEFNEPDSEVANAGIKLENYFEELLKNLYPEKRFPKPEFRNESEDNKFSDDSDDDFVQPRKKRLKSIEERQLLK

Casein kinase I isoform delta (Homo sapiens), sequence (P48730 whole entry, looked up, canonical isoform): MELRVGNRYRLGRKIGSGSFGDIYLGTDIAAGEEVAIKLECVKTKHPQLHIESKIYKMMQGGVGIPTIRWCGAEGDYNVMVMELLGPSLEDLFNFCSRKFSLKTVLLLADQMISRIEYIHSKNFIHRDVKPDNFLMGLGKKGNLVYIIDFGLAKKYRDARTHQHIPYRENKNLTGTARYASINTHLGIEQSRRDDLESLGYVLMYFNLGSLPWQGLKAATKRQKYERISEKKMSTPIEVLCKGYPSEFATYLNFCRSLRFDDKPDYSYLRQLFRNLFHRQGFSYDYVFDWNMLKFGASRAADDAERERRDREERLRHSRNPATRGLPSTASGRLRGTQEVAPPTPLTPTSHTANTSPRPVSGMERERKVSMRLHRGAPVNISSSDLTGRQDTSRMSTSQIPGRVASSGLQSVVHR
Tyrosine-protein kinase ABL1 (Homo sapiens), sequence (P00519 whole entry): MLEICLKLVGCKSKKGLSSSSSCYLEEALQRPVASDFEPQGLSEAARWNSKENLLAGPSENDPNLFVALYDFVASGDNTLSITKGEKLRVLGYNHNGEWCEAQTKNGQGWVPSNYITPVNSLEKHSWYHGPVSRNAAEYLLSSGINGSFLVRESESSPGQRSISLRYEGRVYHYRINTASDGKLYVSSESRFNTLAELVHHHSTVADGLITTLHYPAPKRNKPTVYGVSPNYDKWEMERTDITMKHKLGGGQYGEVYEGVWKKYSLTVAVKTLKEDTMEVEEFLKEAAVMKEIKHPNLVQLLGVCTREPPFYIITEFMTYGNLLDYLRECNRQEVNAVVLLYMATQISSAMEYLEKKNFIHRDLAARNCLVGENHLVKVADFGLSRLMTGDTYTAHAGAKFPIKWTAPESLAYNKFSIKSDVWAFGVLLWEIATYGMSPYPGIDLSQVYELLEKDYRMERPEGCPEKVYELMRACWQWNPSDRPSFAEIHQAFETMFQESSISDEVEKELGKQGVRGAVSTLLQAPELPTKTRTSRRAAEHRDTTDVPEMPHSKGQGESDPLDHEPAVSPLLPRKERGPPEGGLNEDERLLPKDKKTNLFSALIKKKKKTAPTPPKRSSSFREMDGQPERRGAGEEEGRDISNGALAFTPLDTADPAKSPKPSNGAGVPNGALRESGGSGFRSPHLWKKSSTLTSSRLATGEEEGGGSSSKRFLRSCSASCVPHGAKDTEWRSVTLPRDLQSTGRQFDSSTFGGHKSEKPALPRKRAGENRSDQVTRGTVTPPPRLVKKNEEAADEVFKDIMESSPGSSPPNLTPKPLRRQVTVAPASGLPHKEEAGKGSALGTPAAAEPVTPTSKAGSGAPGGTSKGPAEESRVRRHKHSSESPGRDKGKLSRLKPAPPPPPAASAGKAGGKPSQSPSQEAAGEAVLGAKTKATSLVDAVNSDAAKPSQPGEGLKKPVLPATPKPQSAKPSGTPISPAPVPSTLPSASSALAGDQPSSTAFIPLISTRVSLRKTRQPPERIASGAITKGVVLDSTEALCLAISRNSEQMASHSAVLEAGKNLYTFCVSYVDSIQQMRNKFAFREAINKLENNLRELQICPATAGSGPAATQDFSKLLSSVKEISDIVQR
Glycogen synthase kinase-3 beta (Homo sapiens), sequence (P49841 whole entry, looked up): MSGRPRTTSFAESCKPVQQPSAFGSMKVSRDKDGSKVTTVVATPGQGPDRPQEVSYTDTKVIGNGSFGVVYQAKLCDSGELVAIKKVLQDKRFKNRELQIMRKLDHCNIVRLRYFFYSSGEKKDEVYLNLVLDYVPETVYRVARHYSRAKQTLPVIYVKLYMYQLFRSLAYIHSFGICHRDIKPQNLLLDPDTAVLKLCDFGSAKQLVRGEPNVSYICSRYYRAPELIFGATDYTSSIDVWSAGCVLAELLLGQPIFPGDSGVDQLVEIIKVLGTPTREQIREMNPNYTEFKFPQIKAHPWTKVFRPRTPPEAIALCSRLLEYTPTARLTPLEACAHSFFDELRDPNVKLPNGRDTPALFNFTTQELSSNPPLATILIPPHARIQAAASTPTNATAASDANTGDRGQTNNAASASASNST
Mitogen-activated protein kinase 1 (Homo sapiens), sequence (P28482 whole entry): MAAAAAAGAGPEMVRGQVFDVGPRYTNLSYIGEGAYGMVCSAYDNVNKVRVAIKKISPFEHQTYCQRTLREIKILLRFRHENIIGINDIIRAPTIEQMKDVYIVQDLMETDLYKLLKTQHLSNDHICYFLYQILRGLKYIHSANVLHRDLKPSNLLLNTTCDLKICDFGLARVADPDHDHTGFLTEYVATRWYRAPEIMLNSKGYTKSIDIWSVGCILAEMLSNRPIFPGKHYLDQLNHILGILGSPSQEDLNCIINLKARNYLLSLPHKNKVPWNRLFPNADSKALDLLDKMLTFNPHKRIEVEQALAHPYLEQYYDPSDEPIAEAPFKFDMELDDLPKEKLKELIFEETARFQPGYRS

`CNc1nccc(CN(CC2CCNCC2)S(=O)(=O)c2ccc(S(=O)(=O)N(Cc3ccc(Cl)cc3)C3CCCC3)cc2)n1`: the ΔTm in assay [1] is 0.85 °C; in assay [2], -3.15 °C; in assay [3], 0.06 °C; in assay [4], 0.31 °C; in assay [5], 0.43 °C; in assay [6], 0.57 °C. In addition, the figures for the thermal shift (ΔTm) in assay [7] and in assay [8] were -2.49 °C and -0.52 °C, respectively.
For `Cc1ccc(NC2=CC(=O)c3sc(C)nc3C2=O)cc1`, the ΔTm is 0.31 °C in assay [1]; -1.66 °C in assay [2]; 0.97 °C in assay [3]; -0.17 °C in assay [4]; -0.8 °C in assay [5]; 0.04 °C in assay [6]. The results for the ΔTm in assay [7] and in assay [8] were -0.65 °C and -1.44 °C, respectively.
Regarding `N[C@@H](CCCCNC(=O)OCc1ccc([N+](=O)[O-])cc1)C(=O)N1CCCC1`, the thermal shift (ΔTm) in assay [1] was 0.09 °C; in assay [2], -2.69 °C; in assay [3], 0.15 °C; in assay [4], -0.16 °C; in assay [5], -0.58 °C; in assay [6] it was 0.13 °C. The ΔTm in assay [7] was -1.1 °C; in assay [8] it was -0.07 °C.
Regarding `O=C1/C(=N/Nc2ccc(S(=O)(=O)O)cc2)C(c2ccc([N+](=O)[O-])cc2)=NN1c1ccccc1`, the ΔTm in assay [1] is 1.16 °C; in assay [2] it was -0.38 °C; in assay [3], -0.28 °C; in assay [4], 0.56 °C; in assay [5] it was -2.61 °C; in assay [6], 0 °C. In addition, the ΔTm is -0.73 °C in assay [7] and -0.32 °C in assay [8].
`CCC(=O)N[C@H]1CC[C@@H](C(=O)N(C)c2ccc(-c3nc4ccccc4o3)cc2)C1`: the ΔTm in assay [1] was 0.54 °C; in assay [2], 0.67 °C; in assay [3] it was -0.03 °C; in assay [4], 0.1 °C; in assay [5], -0.48 °C; in assay [6], -0.17 °C. The results for the ΔTm in assay [7] and in assay [8] were -0.05 °C and -0.29 °C, respectively.
Turning to `COc1cc2c(cc1OC)[C@H]1C[C@@H](OC(=O)[C@@H](N)C(C)C)[C@H](CC(C)C)CN1CC2`, the ΔTm in assay [1] was 0.26 °C; in assay [2], 1.87 °C; in assay [3] it was 0.58 °C; in assay [4], -0.31 °C; in assay [5] it was -0.94 °C; in assay [6], 0.3 °C. For the same compound, the results for the ΔTm in assay [7] and in assay [8] were -1.54 °C and 0.19 °C, respectively.
As for `COc1ccccc1C(=O)Nc1cc2c(cc1N1CCCCC1)n(C)c(=O)n2C`, the ΔTm is 0.35 °C in assay [1]; -2.11 °C in assay [2]; 0.1 °C in assay [3]; 0.01 °C in assay [4]; 0.08 °C in assay [5]; 0.17 °C in assay [6]. For the same compound, the figures for the ΔTm in assay [7] and in assay [8] were -1.43 °C and -0.76 °C, respectively.
As to `CN(C)Cc1ccc(S(=O)(=O)n2ccc(/C=C/C(=O)NO)c2)cc1`, the ΔTm in assay [1] was 0.75 °C; in assay [2] it was -1.99 °C; in assay [3], 0.61 °C; in assay [4], 0.25 °C; in assay [5] it was -0.79 °C; in assay [6], -0.07 °C. Besides, the ΔTm was -0.28 °C in assay [7] and -1.27 °C in assay [8].
Regarding `CC(C)[C@H](NC(=O)OCc1ccccc1)C(=O)NC(CC(=O)O)C(=O)CF` (stereo partly drawn), the ΔTm in assay [1] was -0.18 °C; in assay [2], -3.41 °C; in assay [3] it was -0.73 °C; in assay [4] it was 0.1 °C; in assay [5] it was 0.35 °C; in assay [6], -0.08 °C. Also, the ΔTm in assay [7] was -2.03 °C; in assay [8] it was -1.64 °C.
Turning to `COc1cc(-c2cn(C)c(=O)c3cnccc23)cc(OC)c1CN(C)CC(=O)NCCOCCOCCNc1cccc2c1C(=O)N(C1CCC(=O)NC1=O)C2=O` (stereo not drawn), the ΔTm is 0.07 °C in assay [1]; -1.54 °C in assay [2]; 0.21 °C in assay [3]; 0.06 °C in assay [4]; 0.14 °C in assay [5]; -0.38 °C in assay [6]. In addition, the ΔTm in assay [7] was -1.03 °C; in assay [8], -0.75 °C.
Consider `O=C(O)c1cccc(-c2ccc(-c3cn(C(=O)N4CCCCC4Cc4ccccc4)nn3)cc2)c1` (stereo not drawn), for which the ΔTm in assay [1] is -0.1 °C; in assay [2], -2.23 °C; in assay [3], -0.87 °C; in assay [4], -4.82 °C; in assay [5], -4.03 °C; in assay [6], 0.56 °C. The ΔTm in assay [7] was -3.62 °C; in assay [8], -0.34 °C.
